In PubChem BioAssay AID652257 (The Scripps Research Institute Molecular Screening Center, 2013) one finds inhibition data, which are given here for 57 compounds.

Molecules are shown by their SMILES. About 4,800 (1.3%) of roughly 370,000 compounds were called active.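 The calls were made as follows: active = inhibition above about 21% made by adding two undisclosed values (limit read from the data); inactive = the rest.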 The entries come from a sample that favours actives as a whole.

The inhibition is the relative decrease from the control value, in per cent.

Protein arginine N-methyltransferase 1 (Homo sapiens), sequence (Q99873 whole entry, looked up): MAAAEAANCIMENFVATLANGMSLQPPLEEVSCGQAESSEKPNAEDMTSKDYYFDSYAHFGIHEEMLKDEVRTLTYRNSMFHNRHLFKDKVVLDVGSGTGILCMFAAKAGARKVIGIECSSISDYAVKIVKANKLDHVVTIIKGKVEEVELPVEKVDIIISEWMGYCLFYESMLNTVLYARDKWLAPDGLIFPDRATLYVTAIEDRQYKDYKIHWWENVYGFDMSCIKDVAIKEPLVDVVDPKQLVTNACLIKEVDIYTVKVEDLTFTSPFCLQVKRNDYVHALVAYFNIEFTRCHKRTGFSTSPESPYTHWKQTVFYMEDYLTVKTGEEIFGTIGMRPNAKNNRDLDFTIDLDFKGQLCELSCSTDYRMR

The assay addresses Protein arginine N-methyltransferase 1 (Homo sapiens) (UniProt Q99873). The assay can be described thus: PRMT1 methyltransferase inhibitors, primary screen, biochemical, fluorescence polarization (AID 652257). Particulars: recombinant PRMT1, activity-based probe fluorescence polarization; at 2.79 µM; stronger effect = higher value. On the technique in general: Fluorescence polarisation rises when a labelled molecule tumbles more slowly, as on binding a larger partner.
For the compound `CCn1c(C)c(C)c2cc(C(=O)N3CCN(c4cccc(C)c4C)CC3)ccc21`, the inhibition is 2.44% (inactive).

As to `CC(C)[C@@H](C)/C=C/[C@@H](C)[C@H]1CC[C@@H]2[C@]1(C)CCC1[C@]23C=C[C@]2(C[C@@H](O)CC[C@]12C)N(c1ccc([N+](=O)[O-])cn1)O3` (some centres not stated), the inhibition is 1.5% (inactive).

In the case of `CC(C)CNc1cccc2c1S(=O)(=O)N(Cc1cn(Cc3ccc(Cl)cc3)nn1)Cc1ccccc1O2`, the inhibition is -5.99% (inactive).

With `C#CCCN([C@H](C(=O)OC)C(C)C)S(=O)(=O)c1ccc(F)cc1Br`, the inhibition is 1.71% (inactive).

With `CCOC(=O)[C@]12CCCC=C1N(Cc1ccc(OC)cc1)C(=O)[C@@H]2CC(=O)NCc1cccs1`, the inhibition was 7.82% (inactive).

Turning to `C=CCSC1=C(C#N)C(c2cc(Br)c(O)c(OC)c2)CC(=O)N1` (configuration not stated), the inhibition is 23.6% (active).

With `CCc1ccc(N(C(=O)c2csnn2)C(C(=O)NC2CCCCC2)c2ccncc2)cc1` (configuration not stated), the inhibition was 0.98% (inactive).

Consider `O=C(C(=O)N1CCN(c2ccccc2)CC1)c1ccc2c(c1)OCO2`, for which the inhibition was 0.48% (inactive).

On to `CCC(=O)OCCCN1C(=O)CCC12CCC(c1ccccc1)CC2` (configuration not stated), for which the inhibition is 0.61% (inactive).

Take `CCOc1cc(C2/C(=C(/O)c3ccc(S(=O)(=O)N4CCCCC4)cc3)C(=O)C(=O)N2CCOC)ccc1O` (configuration not stated): the inhibition is 28.9% (active).

Take `Cc1ccc(N)cc1CN1CCN(c2ncc(Cc3ccccc3)cn2)CC1`: the inhibition is -1.39% (inactive).

`O=C(C[C@H]1C[C@H](C(=O)N2CCOCC2)[C@@]2(CCC3CCCC3)c3[nH]c4ccc(Cl)cc4c3CCN2C1=O)NCc1ccco1`: the inhibition was -5.92% (inactive).

Turning to `O=C(O)c1ccc(/C=C2\SC(=S)N(NC(=O)c3ccc(Br)cc3)C2=O)cc1`, the inhibition was 30.2% (active).

As for `CCOC(=O)Cc1csc(NC(=O)CSc2nc(C)cc(=O)[nH]2)n1`, the inhibition was 63.7% (active).

Consider `CC(=O)Nc1cc(-c2ccccc2N(C)C)cn2c(-c3ccc(F)c(Cl)c3)cnc12`, for which the inhibition was 49.4% (active).

In the case of `CCCCCN(C(=O)NC(=O)Nc1ccccc1OC)S(C)(=O)=O`, the inhibition was 5.33% (inactive).

In the case of `CCOc1ccc(N(C)Cc2cc(=O)oc3ccc(OC)cc23)cc1`, the inhibition was -2.23% (inactive).

For the compound `Cc1ccc(C(NC(=O)N2CCCC2)C(Cl)(Cl)Cl)cc1F` (configuration not stated), the inhibition is -0.94% (inactive).

Take `COc1ccc(NC(=O)CSc2nc(SC)ns2)c(OC)c1`: the inhibition is 36.5% (active).

As for `CN(C)C(=O)CCc1ccc2c3c([nH]c2c1)[C@]1(CCc2ccccc2)[C@@H](C(=O)N2CCCCC2)C[C@H](CC(=O)NCCC2=CCCCC2)C(=O)N1CC3`, the inhibition was -1.05% (inactive).

Regarding `CCCCCN1CCCCC(NC(=O)C(C)CCC)C1=O` (configuration not stated), the inhibition is 3.28% (inactive).

On to `CCOc1ccc(-n2c(SCC(=O)Nc3cc(C)c(NC(=O)c4ccccc4)cc3OC)nnc2-c2cccc(Cl)c2)cc1`, for which the inhibition is 7.2% (inactive).

For `CCOC(=O)N1C(=O)C[C@](Sc2ccc(C)cc2)(C(=O)OC)[C@H]1c1ccccc1`, the inhibition is 53.6% (active).

In the case of `COc1ccc(CNC(=O)CCC(=O)Nc2nnc(C(C)C)s2)cc1`, the inhibition was 6.7% (inactive).

For the compound `C=CCN1C(=O)[C@H](CC(=O)N2CCN(C(=O)OCC)CC2)[C@@]2(C(=O)OCC)CCCC=C12`, the inhibition is 0.65% (inactive).

For the compound `COc1ccc(NC(=O)c2ccc(C#CC(C)(C)O)cc2)cc1`, the inhibition was 25.5% (active).

In the case of `CCCC(NC(=O)c1ccccc1)c1nc2ccccc2n1Cc1ccc(C(=O)OC)o1` (configuration not stated), the inhibition was -1.43% (inactive).

Regarding `O=C(CN1CCN(c2ccc(O)cc2)CC1)Nc1ccc(-c2ccccc2)cc1`, the inhibition is 21.2% (active).

In the case of `CC1(c2ccccc2Cl)NC(=O)N(CC(=O)NC(=O)NCc2ccco2)C1=O` (configuration not stated), the inhibition is 5.3% (inactive).

Turning to `C=CC1=C(C(=O)O)N2C(=O)[C@@H](NC(=O)/C(=N\OCC(=O)O)c3csc(N)n3)[C@H]2SC1`, the inhibition is 23.7% (active).

On to `O=C(Nc1ccccc1Cl)/C(Cl)=C(\Cl)S(=O)c1ccccc1` (configuration not stated), for which the inhibition is 80.3% (active).

Turning to `CC(=O)c1cccc(NC(=O)CN2C(=O)c3cccnc3Oc3ccc(Cl)cc32)c1`, the inhibition is 1.98% (inactive).

`Cc1ccc(NC(=O)C(CC(=O)O)C2CCCO2)c(C)c1` (configuration not stated): the inhibition was 2.66% (inactive).

With `c1ccc(CSc2ncnc3c2sc2nc(N4CCOCC4)c4c(c23)CCCC4)cc1`, the inhibition is -1.26% (inactive).

As for `COC(=O)[C@]12C[C@H](CC(=O)NCCCN3CCCC3=O)C(=O)N(CCc3ccc(OC)c(OC)c3)C1=C[C@H](COCc1ccccc1)O[C@@H]2C`, the inhibition was -1.4% (inactive).

As to `Brc1ccccc1CN1CCC(Cc2ccccc2)CC1`, the inhibition is -1.49% (inactive).

As to `COc1ccc(Nc2nc(-c3cccnc3)nc3ccccc23)cn1`, the inhibition was 25.2% (active).

As to `CCCCN1CCN(C(=O)c2ccc3c(c2)NC(=O)C(C)(C)O3)CC1`, the inhibition is -4.36% (inactive).

Take `O=C1CCC/C(=N\NC(=O)NC2CCCCC2)C1`: the inhibition is 0.8% (inactive).

Turning to `CCCCn1c(N)c(N(CCOC)C(=O)c2oc3ccc(OC)cc3c2C)c(=O)[nH]c1=O`, the inhibition is -1% (inactive).

Consider `C[C@@H]1CN([C@@H](C)CO)C(=O)c2cccc(NC(=O)Nc3cccc4ccccc34)c2O[C@H]1CN(C)S(=O)(=O)c1ccccc1F`, for which the inhibition is -7.41% (inactive).

As for `CCOc1ccc(S(=O)(=O)N2CCC(C(=O)NCC(=O)Nc3cccc(Cl)c3C)CC2)cc1`, the inhibition is -4.55% (inactive).

With `O=C(Nc1ccccc1C(=O)N1CCCCC1)c1ccco1`, the inhibition is -7.4% (inactive).

In the case of `Cc1ccc2c(cnn2C(=O)CCC(=O)NC2CCCC2)c1`, the inhibition was 3.39% (inactive).

`COc1ccc(C#CCNCc2ccc(OC)cc2OC)cc1`: the inhibition is 0.44% (inactive).

For the compound `CCc1c(C)nc(N)n2c(SCC(=O)NC3CCCCC3)nnc12`, the inhibition was -2.99% (inactive).

As for `CC(=O)N1C(=O)/C(=C2\SC(=S)N(NC(=O)c3ccc(O)cc3)C2=O)c2ccccc21`, the inhibition is 37.7% (active).

For `CCOc1ccc(N(CC(=O)Nc2c(C)n(C)n(-c3ccccc3)c2=O)S(=O)(=O)c2ccc(Cl)s2)cc1`, the inhibition is -5.48% (inactive).

As to `CSc1ccc(/C=N/N2CCN(Cc3ccccc3Cl)CC2)cc1`, the inhibition is 1.95% (inactive).

For the compound `O=C(Nc1cccc(Cl)c1)c1cc(S(=O)(=O)N2CCCCC2)c[nH]1`, the inhibition was 3.07% (inactive).

As to `Cc1ccc(Cn2cc(CN3[C@@H](C)COc4cc(Br)ccc4S3(=O)=O)nn2)cc1`, the inhibition was 0.27% (inactive).

Consider `O=C(CSc1nnc(COc2ccccc2)n1-c1ccc(Cl)cc1)Nc1ccc2c(c1)OCO2`, for which the inhibition is 0.01% (inactive).

`COc1ccc(C2NC(=O)N(C)C(C)=C2[N+](=O)[O-])cc1` (configuration not stated): the inhibition is -2.65% (inactive).

Take `Cc1ccc(NC(=S)NNC(=O)CSc2nnc(SCc3ccccc3Cl)s2)cc1`: the inhibition was -4.6% (inactive).

On to `C=C1C(C(C)C)N(C)C2=NC(c3ccccc3)CC(=O)N12` (configuration not stated), for which the inhibition is -3.21% (inactive).

As for `COc1ccc(CNS(=O)(=O)c2ccc(NC(=O)N3CCCCC3)cc2)cc1`, the inhibition is -0.17% (inactive).

Take `Cc1nnsc1C(=O)Nc1cccc(Cl)c1C`: the inhibition was 2.23% (inactive).
